From PubChem
Sampled rows, rich in hits. Any-hit rate of the full collection: about 3.5%.
TEAD-YAP inh: TEAD-YAP interaction inhibition, primary screen, TEAD-YAP interaction inhibitor project, luminescence, HEK-TIYL cells | TEAD-Gal4/YAP UAS-luciferase luminescence | 1.4% of 640,000 active | AID 1259422, 2018 | inhibition, % at 9.12 µM; in the data active means inhibition above about 32%
MITF primary: MITF inhibitors, primary screen, biochemical, AlphaScreen, human | Microphthalmia-associated transcription factor (Homo sapiens), O75030 | AlphaScreen MITF homodimerization, bead proximity signal | inhibition, % at 2.6 µM | 0.91% of 650,000 active; in the data active means inhibition above about 50%
Target sequence (O75030 whole entry, looked up): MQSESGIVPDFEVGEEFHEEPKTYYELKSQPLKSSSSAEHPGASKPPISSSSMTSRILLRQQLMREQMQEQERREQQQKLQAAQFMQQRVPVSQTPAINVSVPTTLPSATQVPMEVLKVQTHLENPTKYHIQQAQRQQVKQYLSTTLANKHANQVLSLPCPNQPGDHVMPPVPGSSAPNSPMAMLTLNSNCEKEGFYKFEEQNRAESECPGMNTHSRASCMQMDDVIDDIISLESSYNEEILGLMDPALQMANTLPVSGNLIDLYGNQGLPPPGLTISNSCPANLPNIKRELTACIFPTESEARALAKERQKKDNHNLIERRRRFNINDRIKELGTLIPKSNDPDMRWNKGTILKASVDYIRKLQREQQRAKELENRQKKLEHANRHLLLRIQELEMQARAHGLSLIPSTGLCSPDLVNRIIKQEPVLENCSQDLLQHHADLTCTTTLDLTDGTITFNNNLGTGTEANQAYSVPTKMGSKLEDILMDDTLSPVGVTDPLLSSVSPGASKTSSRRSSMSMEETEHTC
FBW7 activator: FBW7 E3 ligase activators, primary screen, biochemical, AlphaScreen, human; F-box/WD repeat-containing protein 7 (Homo sapiens), Q969H0; AlphaScreen FBW7–phospho-cyclin E peptide binding, activator screen; normalized activity (activation), % at 26.1 µM; 0.13% of 650,000 active; AID 1259310, 2017; in the data active means normalized activity above about 1.9%;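 further: purified mutant Fbw7 with reduced substrate affinity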
GPR151 activ: activators of human GPR151, primary screen, cell-based, PathHunter beta-arrestin, luminescence. G-protein coupled receptor 151 (Homo sapiens), Q8TDV0. PathHunter beta-arrestin GPR151 cells. activation, % at 11.2 µM. 1% of 650,000 active. AID 1508602, 2020; in the data active means activation above about 4.9%
GPR151 conf act: GPR151 activators, triplicate retest, confirmation, cell-based, PathHunter beta-arrestin, luminescence | AID 1508609, 2020 | GPR151 PathHunter beta-arrestin cells, 90 min; % of EA-reagent control over plate median | 6,700 tested, under 10 active | shares compounds with GPR151 activ | activation, % at 11.2 µM;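 active means mean percent activation across replicates above the confirmation screen cutoff of 4.91%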
GPR119 ag: GPR119 activators in beta-arrestin cells, counter-screen for GPR151 activator project, cell-based, PathHunter beta-arrestin, luminescence, triplicate; shares compounds with GPR151 activ; 90 min; 0 = compound-well median, 100 = enzyme-acceptor control; activation, % at 11.2 µM; 0.3% of 6,700 active;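 active means mean percent activation in the counterscreen above 29.09%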;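 further: counterscreen on off-target GPR119 to flag nonselective hits from the GPR151 activator screen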
A number is an active result; 0 = inactive; - = no result given.

SMILES	TEAD-YAP inh	MITF primary	FBW7 activator	GPR151 activ	GPR151 conf act	GPR119 ag
CC(C)CCCC(C)NC(=O)Cc1ccccc1 (configuration not stated)	0	0	0	0	-	-
Cc1ccc(S(=O)(=O)N(CC(N)=O)Cc2cccc(C)c2)cc1	0	0	0	5.2	0	0
O=C1OC(c2ccc(Cl)cc2Cl)=N/C1=C\c1cccc(Cl)c1Cl	0	0	0	8.0	0	0
NC(=O)COc1ccc(/C=N/NC(=O)c2ccc(CN3CCOCC3)cc2)cc1	0	0	0	5.7	0	0
CCOC(=O)c1c(NC(=O)C(C)Sc2nnc(CNC(=O)c3cccs3)n2-c2cccc(C)c2)sc2c1CCCCC2 (configuration not stated)	0	0	0	0	-	-
O=C(N/N=C/c1ccccc1F)c1cccnc1	0	0	0	7.1	0	0
CSc1ccc(/C=C(\C#N)c2ccccn2)cc1	0	0	0	0	-	-
Cc1sc2ncn(CC(=O)Nc3ccc(C(C)C)cc3)c(=O)c2c1S(=O)(=O)N1CCOCC1	0	0	0	0	-	-
Cc1cc(C)cc(NC(=O)Cn2cnc3scc(-c4ccccc4)c3c2=O)c1	0	0	0	0	-	-
COc1ccc2ccc(=O)oc2c1	0	0	0	5.0	0	0
COc1ccc(C(=O)CN2C(=O)N(c3ccccc3)S(=O)(=O)c3ccccc32)cc1	0	0	0	0	-	-
COc1ccc(/C=N/Nc2nnc(C)c(=O)[nH]2)cc1	0	0	0	0	-	-
CCOCCCNC(=O)C(NC(=O)c1ccc(=O)[nH]c1)c1ccccc1 (configuration not stated)	0	0	0	5.0	0	0
CN(Cc1ccccc1)C(=S)NC(=O)c1cccc([N+](=O)[O-])c1	0	0	0	0	-	-
O=c1/c(=C/c2ccc(Cl)cc2Cl)sc2nnc(-c3ccccc3)n12	0	0	0	0	-	-
CC(C)C[C@@H]1NC(=O)[C@@H]2C[C@H](NC(=O)Nc3cccc(C(F)(F)F)c3)CN2C1=O	0	0	0	12	0	0
CC(NC(=O)c1ccc2c(c1)OCO2)C1CCCO1 (configuration not stated)	0	0	0	5.5	0	0
CC1(C)OC(=O)N2CCN3C(=O)OC(C)(C)C3(C)C(Br)=C21 (configuration not stated)	0	0	0	6.0	0	0
CCOC(=O)C1=C(O)/C(=C/c2ccc(C(=O)OC)cc2)SC1=NC(=O)c1ccccc1	0	0	0	6.7	0	0
O=C(Cc1cccnc1)N[C@H](Cc1ccc(Cl)cc1)c1nc2ccc(-c3cn[nH]c3)cc2c(=O)[nH]1	0	0	0	5.5	0	0
COc1cccc(CN2CCN(Cc3cccc(OC)c3)C(CCO)C2)c1 (configuration not stated)	0	0	0	0	-	-
CCO/N=C1/SCC(=O)N1c1cccc(Cl)c1	0	0	0	0	-	-
Cc1ccccc1N1C(=O)NC(=O)/C(=C\c2ccc(O)c(O)c2)C1=O	0	0	0	0	-	-
CCC(=O)N1CCN(c2ccc(NC(=O)c3ccco3)cc2)CC1	0	0	0	5.4	0	0
Cc1ccc2nc(-c3cccc(NC(=O)c4ccc(-c5ccc(C)c(Cl)c5)o4)c3)oc2c1	0	0	0	0	-	-
SMILES	TEAD-YAP inh	MITF primary	FBW7 activator	GPR151 activ	GPR151 conf act	GPR119 ag
Cc1cc(C)cc(Oc2c(C(F)(F)F)oc3c(CN4CCCCC4)c(O)ccc3c2=O)c1	0	0	0	0	-	-
COc1cccc(CN2CCC3(CC2)CC3C(=O)NCc2cccc(C(F)(F)F)c2)c1O (configuration not stated)	0	0	0	5.0	0	0
O=C1CSC(c2cccc([N+](=O)[O-])c2)N1Cc1ccccc1 (configuration not stated)	0	0	0	10.2	0	0
COc1ccc(N2CCN(C3CC(=O)N(c4ccc(C(=O)O)cc4)C3=O)CC2)cc1 (configuration not stated)	0	0	0	6.0	0	0
CCCOc1ccc(N2C(=O)CC(NCCc3ccc(OC)c(OC)c3)C2=O)cc1 (configuration not stated)	0	0	0	0	-	-
Cn1c(Nc2nc(NCc3ccccc3)c3ncn(C4CCCCC4)c3n2)nc2ccccc21	0	0	0	0	-	-
